A short description of assay [1]: HepG2 liver cancer cell viability effects, profiling panel, resazurin fluorescence, 24 h, PK04 Diversity Set (AID 1172). As to conditions: higher = more signal. On the technique in general: Alamar Blue is a resazurin reagent that responds to reducing activity.
The nature of assay [2]: basal S. cerevisiae growth modulation, no modifier, primary screen, OD600, strain BY4716, 24 h, basal condition (AID 1173). The settings on record: OD600, 24 h, higher = more signal, called active from +8 up or from −8 down.
Assay [3] is described as follows: MM1S myeloma cell viability, profiling panel, resazurin fluorescence, basal, 24 h, PK04 Diversity Set (AID 1174).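 Further: MM1S multiple myeloma cell line.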 The settings on record: higher = more signal, called active from +8 up or from −8 down.
For assay [4], the target named is Dihydroorotate dehydrogenase (quinone), mitochondrial (Plasmodium falciparum (isolate 3D7)) (UniProt Q08210). The experiment in a line: PfDHODH enzyme inhibitors, primary screen, biochemical, C-terminal His tag, absorbance 600 nm (AID 1175).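 Further: recombinant parasite enzyme with a five histidine tag at its C terminus.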 The settings on record: DCIP absorbance 600 nm, higher = more signal, called active from +8 up or from −8 down.
Sequence of Dihydroorotate dehydrogenase (quinone), mitochondrial (Plasmodium falciparum (isolate 3D7)) (Q08210 whole entry, looked up): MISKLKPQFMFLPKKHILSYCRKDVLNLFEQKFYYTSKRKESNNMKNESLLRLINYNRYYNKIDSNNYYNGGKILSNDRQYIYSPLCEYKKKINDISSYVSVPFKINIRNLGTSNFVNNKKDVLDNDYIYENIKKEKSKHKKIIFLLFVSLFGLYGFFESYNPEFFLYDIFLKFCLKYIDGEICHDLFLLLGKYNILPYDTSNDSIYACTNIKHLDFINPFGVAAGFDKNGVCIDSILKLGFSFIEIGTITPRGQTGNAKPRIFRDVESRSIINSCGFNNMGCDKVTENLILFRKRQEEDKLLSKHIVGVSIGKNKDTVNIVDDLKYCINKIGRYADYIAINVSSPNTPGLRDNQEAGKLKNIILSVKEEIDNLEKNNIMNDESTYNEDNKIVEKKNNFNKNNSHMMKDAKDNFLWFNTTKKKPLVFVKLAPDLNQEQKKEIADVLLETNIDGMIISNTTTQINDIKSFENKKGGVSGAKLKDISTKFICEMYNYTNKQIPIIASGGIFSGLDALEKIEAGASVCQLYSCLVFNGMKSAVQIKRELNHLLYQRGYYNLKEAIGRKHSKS
Assay [5] in a line: P. aeruginosa biofilm formation inhibitors, primary screen, strain PAO1, LB-PBS medium, absorbance 600 nm (AID 1176). The settings on record: P. aeruginosa PAO1 growth/biofilm, A600, 12 h; higher = more signal.
Assay [6] is described as follows: S. cerevisiae RM11-1a growth modifiers, primary screen, strain RM11-1a, OD600, basal, 24 h (AID 1177).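 Further: cultures grown under basal conditions with no added stressor.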 As to conditions: OD600, 24 h, higher = more signal, called active from +8 up or from −8 down.
Assay [7] can be described thus: E. coli acrAB mutant growth effects, primary screen, E. coli filamentation inducers, strain DRC39, OD650, 24 h (AID 1178).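 Further: growth measured as culture turbidity by optical density at 650 nm.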 As to conditions: higher = more signal, called active from +8 up or from −8 down.
Assay [8] is described as follows: E. coli acrAB mutant growth effects, primary screen, E. coli filamentation inducers, strain DRC39, OD650, 48 h (AID 1179).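 Further: screen aims at cell division blockers that make cells filament.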 The settings on record: E. coli DRC39 delta-acrAB growth, higher = more signal, called active from +8 up or from −8 down.
A short description of assay [9]: RPMI8226 myeloma cell viability, profiling panel, resazurin fluorescence, basal, 24 h, PK04 Diversity Set (AID 1180).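 Further: RPMI8826 multiple myeloma cell line at 5000 cells per well.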 The settings on record: higher = more signal.
Assay [10] concerns the target E3 ubiquitin-protein ligase XIAP (Homo sapiens) (UniProt P98170). The experiment in a line: XIAP binders, primary screen, biophysical, small-molecule microarray, fluorescence 635 nm (AID 1181).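 Further: score merges 667 nm emission and signal to noise over triplicate slides.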 As to conditions: small-molecule microarray binding, higher = more signal.
The subject of assay [11] is XIP peptide (Xip251-270) binding. The experiment in a line: small-molecule binders of XIP peptide, primary screen, biochemical, small-molecule microarray, fluorescence 635/667 nm, 0.1 µg/mL protein (AID 1182). As to conditions: fluorescent protein binding, 635 nm, higher = more signal, called active from +8 up or from −8 down.
The test system of another assay is XIP peptide (Xip251-270). Put plainly: small-molecule binders of XIP peptide, primary screen, biochemical, small-molecule microarray, fluorescence 635/667 nm, 0.5 µg/mL protein (AID 1183). As to conditions: small-molecule microarray binding, fluorescence 635 nm; higher = more signal.
A short description of assay [12]: Plasmodium falciparum growth inhibition, primary screen, strain 3D7, DAPI fluorescence, 100 nL (AID 1184).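 Further: parasites grown inside human red blood cells in medium with human serum.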 As to conditions: P. falciparum 3D7 growth, 3 d, higher = more signal.
Assay [13] addresses Homeobox protein Hox-A13 (Mus musculus) (UniProt Q62424). The experiment in a line: inhibitors of HoxA13-DNA binding, primary screen, biochemical, fluorescence polarization, labeled oligonucleotide (AID 1185). The settings on record: 15 min, higher = more signal, called active from +8 up or from −8 down. Background: In fluorescence polarisation assays a small probe gives low polarisation when free and higher when bound to something large.

Assay [14] is described as follows: inhibitors of hydroxyurea-induced Chk1 phosphorylation, primary screen, imaging, HeLa, phospho-Chk1 antibody, percent positive cells (AID 1186). As to conditions: hydroxyurea-induced phospho-Chk1 immunofluorescence imaging, higher = more signal.
Assay [15] is described as follows: inhibitors of hydroxyurea-induced Chk1 phosphorylation, primary screen, imaging, HeLa, phospho-Chk1 nuclear intensity (AID 1187). As to conditions: hydroxyurea-induced phospho-Chk1 immunofluorescence imaging, higher = more signal.

Activity calls are given as the source filed them. Unless noted, how the calls were made is not given here.

Sequence of Homeobox protein Hox-A13 (Mus musculus) (Q62424 whole entry, looked up): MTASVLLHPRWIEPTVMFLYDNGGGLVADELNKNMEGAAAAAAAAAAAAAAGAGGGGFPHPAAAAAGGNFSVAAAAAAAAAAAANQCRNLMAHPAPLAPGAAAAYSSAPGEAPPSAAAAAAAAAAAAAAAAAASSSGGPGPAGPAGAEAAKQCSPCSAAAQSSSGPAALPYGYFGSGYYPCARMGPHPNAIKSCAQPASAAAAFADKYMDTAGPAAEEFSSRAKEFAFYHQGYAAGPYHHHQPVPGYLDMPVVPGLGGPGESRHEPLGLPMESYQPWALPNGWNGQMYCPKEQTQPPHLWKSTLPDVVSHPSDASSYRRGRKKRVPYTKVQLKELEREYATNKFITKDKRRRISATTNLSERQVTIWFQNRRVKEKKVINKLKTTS
Sequence of E3 ubiquitin-protein ligase XIAP (Homo sapiens) (P98170 whole entry, looked up): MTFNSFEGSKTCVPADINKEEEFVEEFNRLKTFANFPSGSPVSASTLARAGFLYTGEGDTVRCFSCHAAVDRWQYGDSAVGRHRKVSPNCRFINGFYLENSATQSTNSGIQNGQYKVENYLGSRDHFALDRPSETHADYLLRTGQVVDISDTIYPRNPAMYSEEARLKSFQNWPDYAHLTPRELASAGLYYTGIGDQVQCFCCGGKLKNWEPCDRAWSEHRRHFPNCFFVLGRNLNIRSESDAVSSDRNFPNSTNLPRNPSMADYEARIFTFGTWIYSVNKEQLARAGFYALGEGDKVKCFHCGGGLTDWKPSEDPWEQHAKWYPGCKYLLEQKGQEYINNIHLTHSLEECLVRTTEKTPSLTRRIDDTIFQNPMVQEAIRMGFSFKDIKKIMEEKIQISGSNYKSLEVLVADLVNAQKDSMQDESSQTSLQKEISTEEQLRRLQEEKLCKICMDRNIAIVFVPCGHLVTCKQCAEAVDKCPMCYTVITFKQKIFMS

For `CCCNC(=O)[C@@]1(Sc2ccc(C)cc2)CC(=O)N(Cc2ccccc2)[C@@H]1c1ccc(CO)cc1I`, the z-score was -0.38 in assay [1]; -2.59 (inactive) in assay [2]; -3.26 (inactive) in [3]; 1.14 (inactive) in assay [5]; -0.598 (inactive) in assay [6]; 0.214 (inactive) in assay [7]. Besides, the z-score in assay [8] was 0.0547 (inactive); in [9], -2.81; in assay [12] it was 0.179; in assay [13], -2.54 (inactive); in [14], 0.264 (inactive); in assay [15] it was 0.372 (inactive). Moreover, the composite z-score in [4] was -11.5 (active); in assay [10], 0.0471; in [11], 0.334 (inactive); in the assay with XIP peptide (Xip251-270), 0.889.

Consider `CCOC(=O)C[C@H]1[C@H](OC(=O)Cc2ccc3c(c2)OCO3)[C@@H](NC(=O)c2ccccc2)c2cc(OCCCO)ccc2N1C(=O)c1ccccc1`, for which the z-score was -0.688 in [1]; -0.271 (inactive) in assay [2]; 0.103 (inactive) in assay [3]; 0.0885 (inactive) in [5]; 0.0859 (inactive) in assay [6]; 0.31 (inactive) in assay [7]. The z-score was 0.676 (inactive) in assay [8]; -0.19 in assay [9]; -0.385 in [12]; -3.12 (inactive) in assay [13]; -0.454 (inactive) in assay [14]; -0.342 (inactive) in assay [15]. The composite z-score was -1.11 (inactive) in assay [4], -0.309 in assay [10], -0.0294 (inactive) in assay [11] and 0.643 in the assay on XIP peptide (Xip251-270).

For the molecule `COc1cccc(C)c1NC(=O)O[C@H]1[C@H](OC(=O)Nc2ccccc2)[C@H](OC(=O)Nc2ccccc2)[C@@H](OC)O[C@@H]1CO`, the z-score in assay [1] is -1.22; in assay [2], 0.803 (inactive); in [3], -2.2 (inactive); in assay [5] it was 0.565 (inactive); in [6], 0.673 (inactive); in [7], 0.462 (inactive). Further, the z-score in assay [8] was -0.358 (inactive); in assay [9], -1.65; in [12] it was -1.51; in assay [13] it was -5.38 (inactive); in [14], -0.0198 (inactive); in assay [15] it was 0.136 (inactive). Moreover, the composite z-score was 0.111 (inactive) in assay [4], 0.0744 in assay [10], 1.57 (inactive) in assay [11] and 0.401 in the assay on XIP peptide (Xip251-270).

Consider `CC(C)C[C@@H]1NC(=O)[C@@H]2C[C@H](C(=O)NCCCC[N+](C)(C)C)[C@H](c3cccc(OCCO)c3)N2C1=O`, for which the z-score in [1] was -3.45; in [2], 1.45 (inactive); in assay [3] it was -0.986 (inactive); in assay [5], 1.3 (inactive); in assay [6] it was 0.958 (inactive); in assay [7], -0.234 (inactive). For the same molecule, the z-score was -0.667 (inactive) in assay [8]; -1.16 in assay [9]; 0.0751 in assay [12]; -3.05 (inactive) in assay [13]; -0.366 (inactive) in assay [14]; -0.333 (inactive) in assay [15]. The composite z-score in assay [4] is -29 (active); in [10], -0.127; in [11], 0.974 (inactive); with XIP peptide (Xip251-270) it was 0.0734.

Consider `O=C1C[C@@](C(=O)NCc2ccccc2)(c2ccc([N+](=O)[O-])cc2)[C@@H](c2ccc(CO)cc2I)N1C1CCCCC1`, for which the z-score in [1] was -0.327; in [2], 0.432 (inactive); in assay [3] it was 0.566 (inactive); in assay [5] it was -0.301 (inactive); in [6], 1.88 (inactive); in [7], 0.445 (inactive). Besides, the z-score is -0.0118 (inactive) in assay [8]; 0.787 in [9]; -1.45 in assay [12]; -3.45 (inactive) in [13]; 0.173 (inactive) in [14]; 0.408 (inactive) in assay [15]. Moreover, the composite z-score in [4] was 0.634 (inactive); in assay [10], -0.115; in assay [11] it was 0.193 (inactive); with XIP peptide (Xip251-270) it was 0.676.

Turning to `CCCC[C@@H](O)C1=C(COc2ccccc2)Cn2c(=O)n(-c3ccccc3)c(=O)n2[C@H]1CO`, the z-score in assay [1] was -0.196; in assay [2], -4 (inactive); in [3], 0.0088 (inactive); in [5], 0.789 (inactive); in [6] it was -3.57 (inactive); in [7], 1.36 (inactive). Also, the z-score in assay [8] is 0.0244 (inactive); in [9], 0.539; in assay [12], -0.471; in assay [13] it was -6.48 (inactive); in [14] it was -0.532 (inactive); in assay [15], 0.347 (inactive). Further, the composite z-score in [4] is -1.05 (inactive); in assay [10] it was 0.106; in assay [11] it was 1.52 (inactive); with XIP peptide (Xip251-270) it was 0.628.

`CN(C)CCCCNC(=O)[C@H]1C[C@H]2C(=O)N[C@@H](CCCC[N+](C)(C)C)C(=O)N2[C@H]1c1cccc(OCCO)c1`: the z-score in assay [1] is 0.49; in assay [2] it was 0.168 (inactive); in [3] it was 0.505 (inactive); in assay [5] it was 1.06 (inactive); in [6] it was -0.557 (inactive); in assay [7], -0.163 (inactive). In addition, the z-score in assay [8] is -0.853 (inactive); in assay [9], -0.0588; in assay [12] it was -0.0344; in assay [13], -3.83 (inactive); in assay [14] it was -0.0589 (inactive); in [15], -0.216 (inactive). Besides, the composite z-score in [4] was -0.119 (inactive); in assay [10] it was -0.243; in [11], 1.42 (inactive); in the assay on XIP peptide (Xip251-270), 0.689.

For the molecule `COC(=O)[C@@]1(Cc2ccccc2)[C@H]2c3cc(C(=O)N(C)C)n(Cc4ccccn4)c3C[C@H]2CN1C(=O)c1ccccc1`, the z-score in assay [1] was -0.802; in [2], 1.6 (inactive); in assay [3], -1.33 (inactive); in [5], 0.964 (inactive); in assay [6], 0.781 (inactive); in [7] it was -1.19 (inactive). Further, the z-score in assay [8] was -0.507 (inactive); in assay [9] it was -1.26; in [12], -0.847; in [13], -4.92 (inactive); in assay [14] it was 0.545 (inactive); in [15], 0.295 (inactive). Also, the composite z-score in assay [4] is 0.611 (inactive); in assay [10] it was 0.124; in assay [11], 1.08 (inactive); in the assay on XIP peptide (Xip251-270) it was 0.595.

Regarding `CC1C=C(CCCO)C=C(C(=O)OCCS(C)(=O)=O)C(C(=O)OCCS(C)(=O)=O)=CN1Cc1cccc(OC(F)(F)F)c1` (centres undefined), the z-score in [1] is -0.096; in assay [2] it was -3.46 (inactive); in [3], -0.0212 (inactive); in assay [5], 0.944 (inactive); in assay [6] it was 0.309 (inactive); in assay [7] it was 0.736 (inactive). Further, the z-score in assay [8] was 0.503 (inactive); in [9], 0.0364; in assay [12], -2.67; in [13] it was -7.2 (inactive); in assay [14] it was -0.0917 (inactive); in [15] it was 0.397 (inactive). Besides, the composite z-score in assay [4] is -2.15 (inactive); in assay [10], -0.0659; in assay [11], 0.392 (inactive); in the assay with XIP peptide (Xip251-270) it was -0.0318.

Values taken from PubChem BioAssay.
